Screens from PubChem BioAssay.
Epigenetic derep: derepresses silenced GFP reporter in murine cells; AID 1865; Potency, µM (titrated, usually from 53.9 µM), hits mostly activators; hit rate 0.2% among 280,000; murine LDR cells, GFP reporter derepression, 30 h; further: nearly all actives have a fitted effect of over 60% in size
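Murine LDR cells bearing a silenced CMV-driven GFP reporter were exposed to compound for 30 h at 37 C. After PBS washes, GFP-positive cells (20-120 um objects) counted by laser-scanning microplate cytometry.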
PKM2 activator: increases activity of human pyruvate kinase M2; purified PKM2, Kinase-Glo ATP luminescence, activation; response scale: 0% is enzyme alone, no compound; Potency, µM (titrated, usually from 57.5 µM), hits mostly activators; hit rate 0.34% among 260,000; AID 1631; further: nearly all actives have a fitted effect of over 55% in size
Target sequence (P14618 whole entry, looked up): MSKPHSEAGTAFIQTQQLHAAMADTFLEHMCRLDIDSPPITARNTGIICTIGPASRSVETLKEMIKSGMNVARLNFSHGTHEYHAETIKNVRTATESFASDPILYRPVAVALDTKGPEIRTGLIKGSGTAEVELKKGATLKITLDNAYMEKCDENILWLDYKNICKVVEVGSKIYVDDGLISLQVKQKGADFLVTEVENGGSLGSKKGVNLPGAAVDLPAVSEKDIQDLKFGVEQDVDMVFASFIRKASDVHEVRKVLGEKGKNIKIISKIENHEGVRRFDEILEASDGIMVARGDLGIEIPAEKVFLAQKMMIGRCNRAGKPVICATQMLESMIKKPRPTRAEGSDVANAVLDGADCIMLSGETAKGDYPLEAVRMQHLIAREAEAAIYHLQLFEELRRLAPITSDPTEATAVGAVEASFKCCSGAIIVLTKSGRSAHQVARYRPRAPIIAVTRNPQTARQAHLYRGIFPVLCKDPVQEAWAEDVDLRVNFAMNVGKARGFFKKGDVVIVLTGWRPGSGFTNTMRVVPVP
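Kinase-Glo luminescence reports ATP generated from ADP (0.1 mM) and PEP (0.5 mM) by purified hPK-M2 after 1 h at room temperature, pH 7.2 imidazole buffer; intermediate enzyme activity allows detecting inhibitors and activators.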
IL-2 act: activates IL-2 in a cell-based reporter assay. AID 652025. IL-2 activation reporter assay, cell-based qHTS; stimulated with anti-CD3/CD4/CD28 beads; in transgenic mouse T cells. activation, % (series mostly up to about 46 µM). hit rate 0.065% among 360,000; in the data active means activation above about 50%; inconclusive means mostly about 30% to 49%
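Readout is EGFP and DsRed signal by fluorescent plate cytometry after 18 h at 37 degrees C. Transgenic mouse T cells (750/well) received compound for 60 min before bead stimulation (anti-CD3, anti-CD4, anti-CD28); memory T cells served as non-tolerant control.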
PINK1 modulator: modulators of PINK1 expression. PINK1 immunofluorescence, high-content cytometry, 24 h. Potency, µM (top dose mostly 76.6 µM), hits mostly activators. hit rate 0.2% among 410,000; active means well fitted activation curve with a large enough effect; inconclusive means small, poorly fitted or top-dose-only effect; cell line not stated here; further: nearly all actives have a fitted effect of over 65% in size
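Stable cell line treated 24 h with compounds at 5 concentrations (CCCP controls), then fixed and immunostained for PINK1 plus nuclear and cell stains; PINK1 immunofluorescence quantified by laser-scanning microplate cytometry.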
B2AR arrestin: agonists driving beta-arrestin recruitment to human beta2-adrenergic receptor. Potency, µM (series often up to 46.1 µM), hits mostly activators. hit rate 0.02% among 330,000. AID 492947. beta-arrestin recruitment to beta2AR, cell-based reporter; further: nearly all actives have a fitted effect of over 65% in size
A number is an active result; - = inactive; ? = inconclusive; . = no result shown; [ ] = dose if it differs, or a comment. Most compounds without a hit are left out; they make up all but 0.58% or so of the library. Unless noted, the call rests on the fitted dose curve; in most records, active means well fitted curve in the direction sought with a large enough effect; inconclusive means small, poorly fitted or top-dose-only effect, or another doubt; inactive means no such curve, though single readings can be large; an effect the other way counts as inactive or inconclusive.

SMILES	Epigenetic derep	PKM2 activator	IL-2 act	PINK1 modulator	B2AR arrestin
COc1ccc(C(=O)C2CCCN(Cc3cccn3-c3ccccn3)C2)c(OC)c1 (centres undefined)	-	-	-	40µM	-
Cc1cccc(NC(=O)c2ccccc2O)c1C	-	-	-	.	-
CC(C)c1c(C(=O)NCCN2CCOCC2)cnn1-c1nccc(-c2cccs2)n1	.	.	.	-	.
Clc1ccccc1-c1nnc2sc(-c3ccc4c(c3)OCO4)nn12	-	-	-	-	-
CC(C)(NC(=O)NC(CO)c1ccccc1)c1cccc(C(C)(C)NC(=O)NC(CO)c2ccccc2)c1 (centres undefined)	.	.	-	-	6.5µM
O=C(O)c1ccccc1/C=N/NC(=O)c1cc(-c2ccco2)nc2ccccc12	-	25µM	-	-	-
O=C(NC1CCCC1)c1sc(=S)n2c1[nH]c(=O)c1ccccc12	-	-	-	31.6µM	-
CN(C)CCNC(=O)c1sc2nc(-c3ccccc3)cc(C(F)(F)F)c2c1N	.	-	-	-	-
Cc1cccc(C(=O)N[C@H]2CC[C@@H](n3cc(C(=O)N4CCCC4)nn3)CC2)c1	.	.	.	-	.
CCOc1cc(S(=O)(=O)NCc2ccc(OC)cc2)c(OCC)cc1-n1cnnn1	-	-	-	5.6µM	-
CC1=NN(C(N)=S)C(=O)C1N=Nc1cccc(C)c1 (centres undefined)	-	-	-	-	1.3µM
Cc1ccc(CNc2nc(CN3CCCCC3c3cccnc3)nc3ccccc23)o1 (centres undefined)	.	.	.	-	.
CSc1nsc(/C=C/Nc2ccc(F)cc2F)c1C#N	3.98µM	-	-	-	-
COc1cccc(/C(O)=C/c2nc3ccc(C(=O)NCCc4ccc(Cl)cc4)cc3[nH]c2=O)c1	7.94µM	-	?	-	-
COc1cccc(CNC(=O)N2CCN(S(=O)(=O)c3ccc(Cl)cc3)CC2)c1	.	14µM	-	-	-
O=[N+]([O-])c1ccc(NN=Cc2cccc3ccccc23)nc1	.	.	58.5	-	.
O=C(NCC1Cc2cc(F)cc(-c3cnccn3)c2O1)c1cccc(-c2ccccc2F)c1 (centres undefined)	.	.	.	-	.
COc1cc(C2C3CN(C)CC=C3C(C#N)=C(N)C2(C#N)C#N)ccc1OC(C)C (centres undefined)	-	-	-	40µM	-
COc1ccc2c(c1)-c1nc(-n3ncc(C(=O)N(C)CC4CCCN(C)C4)c3C)ncc1CC2 (centres undefined)	.	.	.	-	.
COCC(=O)Nc1cc(C(=O)N2CCCC(C(C)=O)C2)cc2nc(-c3ccccc3)n(C)c12 (centres undefined)	.	.	.	-	.
CO/N=C(\Cn1ncc(N2CCCC2)c(Cl)c1=O)c1ccc(Cl)cc1	-	14µM	-	-	-
CC(=O)c1ccccc1C(=O)NCC1Cc2cccc(-c3cccnc3)c2O1 (centres undefined)	.	.	.	-	.
Cc1ccnc(NS(=O)(=O)c2ccc(NC(=O)c3cc(=O)c4ccc(C)c(C)c4o3)cc2)n1	-	.	.	-	.
CCC(O)CNC(=O)c1cnn(-c2nccc(-c3cc(C)sc3C)n2)c1C1CC1 (centres undefined)	.	.	.	-	.
COc1ccc(C(C)(C)C)cc1NC(=O)c1[nH]c(C)c(C(C)=O)c1C	.	17.8µM	-	-	-
SMILES	Epigenetic derep	PKM2 activator	IL-2 act	PINK1 modulator	B2AR arrestin
Cc1cc(C)cc(CN2CCOc3ccc(CN4CCC(O)(c5cccnc5)CC4)cc3C2)c1	.	.	.	-	.
O=C(CSc1cccc2cccnc12)Nc1ccc(S(=O)(=O)N2CCOCC2)cc1	-	25.1µM	-	-	-
CCC(=O)Nc1ccc2c(c1)C(=O)N(C1CCCCC1)C2=O	-	-	-	3.5µM	-
COc1cc2c3nnc(-c4ccc(F)cc4)c-3cn(Cc3cccc(F)c3)c2cc1OC	7.08µM	-	76.4	?	-
CCn1c(SCC(=O)N2CCN(c3ccccc3)CC2)nnc1-c1cc2cc(Cl)ccc2o1	-	-	-	11µM	-
Cc1ccc(S(=O)(=O)c2cc(OC(=O)c3ccco3)ccc2OC(=O)c2ccco2)cc1	-	-	-	-	-
Cc1nn(S(=O)(=O)c2cccs2)c(C)c1Sc1ccccc1	-	15.8µM	.	.	-
Cc1nc(C)c(C(=O)N2CCc3c(cnc(C)c3CNC(=O)c3cncs3)C2)s1	.	.	.	-	.
O=C(c1ccc(NS(=O)(=O)c2cccc3cccnc23)cc1)N1CCCCC1	-	15.8µM	-	-	-
COc1ccc2c(c1)CCc1cnc(-n3ncc(C(=O)N4CCN(CCO)CC4)c3C3CC3)nc1-2	.	.	.	-	.
CC(=O)C12CCCCC1CC1[C@@H]3CC(C)C4=CC(=O)CC[C@]4(C)C3CC[C@@]12C (some centres undefined)	.	.	-	16µM	-
COc1ccccc1NS(=O)(=O)c1cc([N+](=O)[O-])ccc1N/N=C/c1sc(N2CCOCC2)nc1-c1ccccc1	2.82µM	-	-	-	-
Cc1cc(N2CCC(C)CC2)nc(NCc2ccccc2)n1	-	-	-	35.5µM	-
Cc1nc2cc(NC(=O)[C@@H]3C[C@@H](Sc4ccccn4)CN3Cc3cccc(Cl)c3)ccc2s1	.	.	.	-	.
COc1ccc(Cn2c(C)nc3c(c2=O)c2nc4ccccc4nc2n3Cc2ccco2)cc1	.	.	-	-	.
Cc1cc(N2CCC(C)CC2)nc(-c2ccccc2O)n1	-	-	-	-	-
COc1ccc(-c2cc(C(=O)N/N=C/c3cc(OC)c(OC)cc3OC)c3ccccc3n2)cc1	.	.	-	-	.
Cc1ncc2c(c1CNC(=O)c1cncs1)CCN(C(=O)c1cc(F)c(F)cc1F)C2	.	.	.	-	.
COc1ccc(-c2cc(C(F)(F)F)c3c(N)c(C(=O)NCCSC)sc3n2)cc1	.	-	119	-	-
COc1ccc(/C=C/c2cccc[n+]2C)c(O)c1	.	-	-	-	-
COc1ccc2c(Cl)c(C(=O)N/N=C3\CCCC(=O)C3)sc2c1	11µM	-	-	-	-
COc1ccc(NC(=O)CSc2ccc3c4c(cccc24)C(=O)c2ccccc2-3)cc1	?	-	183.8	?	-
Cc1ncc2c(c1CNC(=O)c1ccc3c(c1)OCO3)CCN(C(=O)c1cccc(-n3cccn3)c1)C2	.	.	.	-	.
Cc1ccc(C)c(NC(=O)c2ccccc2O)c1	-	-	-	16µM	-
CN1C=C/C(=C\c2cc[n+](C)c3ccccc23)c2ccccc21	-	-	-	5µM	-
SMILES	Epigenetic derep	PKM2 activator	IL-2 act	PINK1 modulator	B2AR arrestin
Cn1c2cc(B(O)O)sc2c2cnn(Cc3ccc(F)cc3F)c(=O)c21	.	.	.	.	-
Cc1cc(C(=O)N2CCOc3ccc(CN4CCC(Oc5cccnc5)CC4)cc3C2)c(C)o1	.	.	.	-	.
CC1=NN(C(N)=S)C(=O)C1N=Nc1cccc(C(=O)O)c1 (centres undefined)	.	-	-	-	-
O=[N+]([O-])c1ccc(Sc2nnnn2-c2ccccc2)nc1	-	18µM	-	-	-
COc1ccc(C2=NNC(=Nc3cc(S(=O)(=O)N(C)C)ccc3C)SC2)c(OC)c1	-	-	-	2.8µM	-
CCc1cc(C(=O)NCC2Cc3cc(-c4ccccc4C(C)=O)ccc3O2)no1 (centres undefined)	.	.	.	-	.
Cc1ccccc1C(=O)N1CCc2c(cnc(C)c2CNC(=O)c2ccc3c(c2)OCO3)C1	.	.	.	-	.
CCSc1nsc(NC(=O)Nc2ccc(F)cc2F)n1	.	-[11.5 µM]	-	22.4µM	-
